For assay [1], the system named is Human papillomavirus type 1a protein E7 (residues 44-93). The assay is described as follows: small molecules binding HPV E7 44-93 – biochemical, small-molecule microarray, residues 44-93, 635 nm fluorescence, primary screen (AID 1108).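 Note: E7 fragment applied at 1 µg/mL in TBST for 1 h at 4 C; score combines spot fluorescence with its signal to noise ratio.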 The following applies: fluorescence 635 nm, higher = more signal.
Assay [2] in a line: hepatitis C replication reporter changes, two-sided – Huh7 cells, luciferase reporter, HCV replication inhibitor project, primary screen (AID 1109).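 Note: huh7 hepatoma cells harbouring a luciferase neomycin HCV replicon reporter; luciferase luminescence as measure of HCV replicon replication; test concentration not given here.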 The settings on record: Huh7 HCV replicon luciferase reporter, 48 h; higher = more signal. (In general: In a reporter assay the amount or activity of a reporter protein is the signal.)
Assay [3] addresses Left-right determination factor 2 (Homo sapiens) (UniProt O00292). The experiment in a line: small molecules binding LEFTY2 protein – biochemical, small-molecule microarray, 635 nm fluorescence scan, primary screen (AID 1110). The following applies: higher = more signal.
The target of assay [4] is Calmodulin-1 (Homo sapiens) (UniProt P0DP23). The experiment in a line: small molecules binding calmodulin-1 with EGTA – biochemical, small-molecule microarray, Cy5-labelled CALM1, profiling panel (AID 1111).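 Note: labelled calmodulin applied in Tris saline Tween buffer holding calcium plus EGTA and DTT.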 The following applies: Cy5-CALM1 binding fluorescence, higher = more signal.
The target is the same in assay [5]. The assay is described as follows: small molecules binding Ca-loaded calmodulin-1 – biochemical, small-molecule microarray, Cy5-labelled CALM1, plus calcium, artefact control for SMM control-protein annotation, profiling panel (AID 1112).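 Note: score merges spot fluorescence with signal to noise from triplicate slides.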 The settings on record: Cy5-CALM1 binding fluorescence, higher = more signal.
Assay [6] can be described thus: probe aWnt5a binding to arrayed compounds – biochemical, biotinylated probe, 635/667 nm fluorescence, primary screen (AID 1113).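 Note: score merges 667 nm fluorescence intensity with signal-to-noise per printed feature.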 The following applies: small-molecule microarray, higher = more signal.
A short description of assay [7]: probe aShh binding to arrayed compounds – biochemical, biotinylated probe, 635/667 nm fluorescence, primary screen (AID 1114).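 Note: probe is biotin-labelled aShh protein from a stem cell growth factor screen; measures binding of labelled protein to compounds printed on the slide; score merges feature fluorescence at 667 nm with signal-to-noise.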 The following applies: small-molecule microarray, higher = more signal.
Assay [8] is described as follows: probe aNog binding to arrayed compounds – biochemical, biotinylated probe, 635/667 nm fluorescence, primary screen (AID 1115).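 Note: probe is biotinylated aNog protein used at 0.15 µg/mL for 1 h at 4 C; z-score combines 667 nm fluorescence of each spot with its signal to noise.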 The settings on record: small-molecule microarray, higher = more signal.
Assay [9] addresses Torsin-1A-interacting protein 1 (Homo sapiens) (UniProt Q5JTV8). The experiment in a line: compound microarray binding of lysate hLAP1 – cell lysate, small-molecule microarray, COS7 lysate, 635/667 nm fluorescence, primary screen (AID 1116). The following applies: 635 nm fluorescence, higher = more signal.
Assay [10] addresses Alpha-bungarotoxin (Bungarus multicinctus) (UniProt P60615). The experiment in a line: compounds binding labelled alpha-BTX control protein – biochemical, small-molecule microarray, Alexa647 label, 635/667 nm fluorescence, artefact control for SMM control protein annotation, profiling panel (AID 1117). The settings on record: alpha-BTX-A647 binding fluorescence, higher = more signal.

For assay [11], the target named is Albumin (Bos taurus) (UniProt P02769). The experiment in a line: compounds binding labelled BSA control protein – biochemical, small-molecule microarray, Alexa647 label, 635/667 nm fluorescence, artefact control for SMM control protein annotation, profiling panel (AID 1118).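 Note: score merges 667 nm emission intensity and signal-to-noise per printed compound spot.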 The settings on record: BSA-A647 binding, fluorescence 635 nm, higher = more signal.
Sequence of Albumin (Bos taurus) (P02769 whole entry, looked up): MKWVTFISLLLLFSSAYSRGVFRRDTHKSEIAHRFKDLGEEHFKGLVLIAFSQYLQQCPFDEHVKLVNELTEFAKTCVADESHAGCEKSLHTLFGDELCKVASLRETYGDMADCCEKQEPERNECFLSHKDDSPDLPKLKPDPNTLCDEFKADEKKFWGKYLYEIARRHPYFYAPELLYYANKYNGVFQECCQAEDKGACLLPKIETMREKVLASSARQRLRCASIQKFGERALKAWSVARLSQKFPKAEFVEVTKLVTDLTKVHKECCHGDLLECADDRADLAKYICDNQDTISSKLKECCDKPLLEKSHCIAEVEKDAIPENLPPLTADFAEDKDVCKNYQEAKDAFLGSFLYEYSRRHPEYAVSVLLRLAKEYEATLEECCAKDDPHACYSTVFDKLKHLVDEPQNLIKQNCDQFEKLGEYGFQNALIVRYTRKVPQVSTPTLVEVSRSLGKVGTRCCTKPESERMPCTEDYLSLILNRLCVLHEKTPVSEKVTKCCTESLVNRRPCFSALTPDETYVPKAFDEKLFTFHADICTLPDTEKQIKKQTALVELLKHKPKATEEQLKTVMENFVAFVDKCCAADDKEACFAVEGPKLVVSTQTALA
The nature of assay [12]: probe aXIP binding to arrayed compounds – biochemical, NeuroSMM set, 635/667 nm fluorescence, primary screen (AID 1119).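 Note: probe is the protein aXip251-270 applied at 1 µg/mL to compound-printed slides; binding of probe to printed compounds measured as 667 nm fluorescence plus signal to noise.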 The settings on record: small-molecule microarray, higher = more signal, called active from +8 up or from −8 down.
Assay [13] in a line: probe aNOTCH3 binding on compound microarray – biochemical, small-molecule microarray, 635/667 nm fluorescence, primary screen (AID 1120).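 Note: probe is a biotin-tagged antibody raised against NOTCH3 rather than NOTCH3 protein; score merges spot fluorescence near 667 nm with spot signal to noise.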 The following applies: higher = more signal.
Assay [14] is described as follows: probe aNOTCH2 binding on compound microarray – biochemical, small-molecule microarray, 635/667 nm fluorescence, primary screen (AID 1121).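 Note: score merges feature fluorescence read at 667 nm with its signal to noise.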 The following applies: higher = more signal.
The target in assay [15] is Carbonic anhydrase 2 (Homo sapiens) (UniProt P00918). The assay is described as follows: compounds binding carbonic anhydrase 2 – biochemical, small-molecule microarray, Alexa647-labelled CAII, profiling panel (AID 1122). The settings on record: CAII-A647 binding fluorescence, higher = more signal.
A short description of assay [16]: COS7 lysate on small-molecule microarray, probe aHis, 635 nm (AID 1123).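 Note: z-score combines 667nm fluorescence intensity with signal-to-noise per printed compound spot.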 The following applies: COS7 cell lysate, fluorescence, higher = more signal.
Assay [17] can be described thus: probe aLAP1 signal on lysate-treated microarray – cell lysate, small-molecule microarray, COS7 lysate, primary screen (AID 1124).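 Note: lysate comes from COS7 cells expressing LAP1 and is applied at 0.3 µg/mL; score merges spot fluorescence near 667 nm with signal-to-noise over triplicate slides.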 The following applies: probe aLAP1, fluorescence, higher = more signal.
Assay [18] relates to Sam68 (KHDRBS1). The experiment in a line: compounds binding KHDRBS1 protein – biochemical, small-molecule microarray, 635 nm fluorescence, primary screen (AID 1125).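 Note: score merges 667 nm channel intensity with signal to noise over triplicate slides.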 The following applies: higher = more signal.
Assay [19] deals with Chordin-like protein 2 (CHRDL2). The assay is described as follows: compounds binding chordin-like 2 – biochemical, small-molecule microarray, 635 nm fluorescence, primary screen (AID 1126).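 Note: printed compound slides probed with Chrdl2 protein at 4 µg/mL for 1 h at 4 C; score merges 667 nm emission intensity with signal to noise over three replicate slides.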 The settings on record: fluorescence 635 nm, higher = more signal.
Assay [20] has as its target Concanavalin-A (Canavalia ensiformis) (UniProt P02866). The assay is described as follows: compounds binding concanavalin A lectin – biochemical, small-molecule microarray, Alexa647 label, 635 nm, artefact control for SMM control protein annotation, primary screen (AID 1127).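 Note: z combines 667 nm emission intensity with signal-to-noise across three replicate slides.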 The following applies: ConA-A647 binding fluorescence, higher = more signal.

Activity calls are given as the source filed them.

Sequence of Torsin-1A-interacting protein 1 (Homo sapiens) (Q5JTV8 whole entry, looked up): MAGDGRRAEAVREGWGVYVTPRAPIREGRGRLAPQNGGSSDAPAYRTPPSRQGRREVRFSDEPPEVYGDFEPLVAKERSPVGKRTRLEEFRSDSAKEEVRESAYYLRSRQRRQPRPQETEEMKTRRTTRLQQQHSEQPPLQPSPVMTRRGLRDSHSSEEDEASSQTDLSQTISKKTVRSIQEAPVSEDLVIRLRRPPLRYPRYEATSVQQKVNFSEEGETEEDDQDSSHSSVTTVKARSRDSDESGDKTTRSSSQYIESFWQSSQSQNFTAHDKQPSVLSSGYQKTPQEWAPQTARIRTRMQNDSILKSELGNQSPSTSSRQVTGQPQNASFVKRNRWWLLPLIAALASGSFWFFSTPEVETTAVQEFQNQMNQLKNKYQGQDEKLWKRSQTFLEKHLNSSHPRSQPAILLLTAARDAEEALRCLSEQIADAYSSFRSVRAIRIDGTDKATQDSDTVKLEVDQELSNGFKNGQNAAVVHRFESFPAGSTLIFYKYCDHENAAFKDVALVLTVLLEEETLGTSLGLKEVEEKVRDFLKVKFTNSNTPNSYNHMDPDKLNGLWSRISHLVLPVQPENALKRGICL
Sequence of Alpha-bungarotoxin (Bungarus multicinctus) (P60615 whole entry, looked up): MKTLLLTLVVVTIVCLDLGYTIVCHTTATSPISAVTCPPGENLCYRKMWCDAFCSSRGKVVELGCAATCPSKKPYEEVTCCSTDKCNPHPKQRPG
Sequence of Left-right determination factor 2 (Homo sapiens) (O00292 whole entry, looked up): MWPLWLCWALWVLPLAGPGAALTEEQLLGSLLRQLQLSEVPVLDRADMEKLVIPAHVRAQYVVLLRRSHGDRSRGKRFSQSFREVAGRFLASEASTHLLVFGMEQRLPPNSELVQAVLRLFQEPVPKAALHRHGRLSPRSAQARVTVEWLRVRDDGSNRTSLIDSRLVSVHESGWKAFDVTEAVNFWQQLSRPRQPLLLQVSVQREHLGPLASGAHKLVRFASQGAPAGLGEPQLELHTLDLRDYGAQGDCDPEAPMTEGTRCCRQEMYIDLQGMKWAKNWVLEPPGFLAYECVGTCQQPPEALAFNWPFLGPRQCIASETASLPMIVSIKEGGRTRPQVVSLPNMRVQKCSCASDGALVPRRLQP
Sequence of Concanavalin-A (Canavalia ensiformis) (P02866 whole entry, looked up): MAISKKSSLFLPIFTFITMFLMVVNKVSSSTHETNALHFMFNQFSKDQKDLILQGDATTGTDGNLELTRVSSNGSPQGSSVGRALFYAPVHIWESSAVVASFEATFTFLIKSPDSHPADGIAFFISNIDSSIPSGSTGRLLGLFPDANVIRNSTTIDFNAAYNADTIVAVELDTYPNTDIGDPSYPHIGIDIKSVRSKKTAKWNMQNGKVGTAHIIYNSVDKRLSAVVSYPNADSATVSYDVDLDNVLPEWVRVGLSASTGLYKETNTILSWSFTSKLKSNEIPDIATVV

Regarding `Cc1ccc(S[C@]2(C(=O)O)CC(=O)N(Cc3ccccc3Cl)[C@@H]2c2ccc(CO)cc2)cc1`, the composite z-score in assay [1] is 0.459; in assay [3] it was -1.54; in assay [4], 0.459; in [5], 0.644; in assay [6] it was -0.192; in assay [7], 0.131. Moreover, the composite z-score in [8] was 0.549; in assay [9], 0.0695; in [10] it was 1.57; in assay [11], 0.489; in [13] it was -0.159; in [14], -0.0519. Also, the composite z-score was 0.75 in assay [15]; 1.72 in assay [16]; 0.591 in [17]; -0.503 in assay [18]; -0.828 in assay [19]; -0.503 in assay [20]. This compound came in with a z-score in [2] of -0.828. For the same compound, the composite Z-score in [12] was -0.173 (inactive).

Turning to `CN(C)CCCCNC(=O)[C@H]1C[C@H]2C(=O)N3CCC[C@H]3C(=O)N2[C@H]1c1ccc(O)cc1`, the composite z-score in assay [1] is -1.11; in assay [3] it was -0.148; in assay [4], -0.969; in assay [5], -0.949; in assay [6] it was -0.45; in assay [7], -0.401. Moreover, the composite z-score in assay [8] is 0.39; in assay [9], -0.206; in assay [10], -1.01; in assay [11] it was -0.813; in [13], -0.738; in [14], -0.5. Also, the composite z-score was 0.666 in [15]; 1.44 in assay [16]; -0.642 in assay [17]; -1.11 in [18]; 0.0994 in assay [19]; -0.397 in assay [20]. Also, in [2], the z-score came out at 0.939. Also, in assay [12], the composite Z-score was 0.11 (inactive).

Take `COc1ccc([Si](C)(C)[C@@H]2[C@@H](CCO)O[C@]3(C(=O)N(Cc4cccc(N5C(=O)c6ccccc6Oc6ccccc65)c4)c4ccccc43)[C@H]2C)cc1`: the composite z-score is 0.405 in assay [1]; -0.704 in assay [3]; 0.949 in assay [4]; 0.646 in [5]; -0.208 in assay [6]; -0.221 in [7]. Besides, the composite z-score in [8] is -0.0641; in assay [9], 0.0437; in [10], -0.115; in assay [11], 0.326; in assay [13], -0.157; in assay [14], -0.0712. For the same compound, the composite z-score in [15] is 0.411; in assay [16], 1.07; in assay [17] it was 0.594; in assay [18], 0.554; in assay [19] it was -0.245; in assay [20], 0.276. This compound also yielded a z-score in assay [2] of -4.56. Further, in assay [12], the composite Z-score is -0.0368 (inactive).

Take `CCOC(=O)C[C@H]1[C@H](OC(=O)c2ccc(-c3ccccc3)cc2)[C@@H](NC(=O)c2ccc3ccccc3n2)c2cc(OCCCO)ccc2N1C(=O)c1ccccc1`: the composite z-score in [1] was 1.33; in [3], 0.479; in assay [4], 0.992; in assay [5], 0.389; in [6], -0.0606; in assay [7], -0.0904. In addition, the composite z-score was -0.302 in assay [8]; 0.574 in assay [9]; 0.452 in [10]; 0.58 in assay [11]; 0.0916 in assay [13]; -0.0613 in [14]. Besides, the composite z-score stood at 0.14 in [15]; 0.554 in assay [16]; 0.0488 in assay [17]; 1.25 in [18]; 0.423 in [19]; 1.04 in [20]. Moreover, the z-score in assay [2] was -1.1. Besides, in [12], the composite Z-score is -0.202 (inactive).

Take `C=C(CCCC)C(=O)CC[C@@H](OC(=O)c1ccccc1-c1ccccc1C(=O)O)c1cccc(OCCO)c1`: the composite z-score is 0.834 in assay [1]; 0.373 in assay [3]; -0.826 in [4]; -0.973 in assay [5]; -0.148 in [6]; -0.0709 in assay [7]. Moreover, the composite z-score in assay [8] was 0.468; in assay [9], 2.19; in [10] it was -0.14; in [11], -0.658; in [13] it was -0.15; in assay [14], -0.154. Further, the composite z-score in [15] is 0.728; in assay [16], 0.361; in assay [17], 0.742; in assay [18], 0.986; in assay [19], 1.22; in [20], -0.5. Also, in assay [2], the z-score was -4.38. In addition, the composite Z-score in assay [12] is -0.263 (inactive).

Source of the values: PubChem BioAssay.
